Assay outcomes deposited in PubChem by National Center for Advancing Translational Sciences (NCATS).
Only some compounds are listed: those with a hit (about 3% of all), similar ones and a draw of the others.
Tau fluor cs: counter-screen for tau fibril formation inhibitors; tau K18 P301L Alexa594 fluorescence, heparin fibrillization; Potency, µM (top dose mostly 57.7 µM), for the others: at the highest dose activity change, negative = decrease; hit rate 0.93% among 280,000; AID 1463; also: nearly all actives have a fitted effect of over 55% in size
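Human K18 P301L tau (15 uM unlabeled plus 0.24 uM Alexa 594-labeled, final) in 100 mM sodium acetate pH 7 was mixed with compound and 20 uM heparin and incubated 6 hr at 37 C.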
TR SRC2 fluor cs: Texas Red fluorescence interference in TRb-SRC2 counter-screen; TRb/SRC2 Texas Red total fluorescence interference; Potency, µM (titrated, usually from 106 µM), for inactives: top-dose fluorescence change, negative = quenching; hit rate 0.29% among 280,000; active = well fitted curve in either direction with a large enough effect; inconclusive = small, poorly fitted or top-dose-only effect
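Human TRβ ligand-binding domain (0.6 uM) and Texas Red SRC2 peptide (20 nM) in Tris buffer with 1 uM T3 and 5% DMSO were incubated with pinned compound for 5 hr at ambient temperature. Total fluorescence was computed as S + 2P (555/632 nm).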
TRb SRC2 PPI: inhibitors of human thyroid hormone receptor beta-SRC2 interaction; hit rate 0.065% among 280,000; P10828; TRbeta-SRC2 peptide binding, fluorescence polarization; receptor liganded with 1 µM T3; Potency, µM (titrated, usually from 106 µM), for inactives: at the top dose activity change, negative = inhibition, actives largely listed as inhibitors;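 also: plate controls were bound peptide for no effect and peptide without receptor for full effect; nearly all actives have a fitted effect of over 50% in size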
Target sequence (P10828 whole entry, looked up): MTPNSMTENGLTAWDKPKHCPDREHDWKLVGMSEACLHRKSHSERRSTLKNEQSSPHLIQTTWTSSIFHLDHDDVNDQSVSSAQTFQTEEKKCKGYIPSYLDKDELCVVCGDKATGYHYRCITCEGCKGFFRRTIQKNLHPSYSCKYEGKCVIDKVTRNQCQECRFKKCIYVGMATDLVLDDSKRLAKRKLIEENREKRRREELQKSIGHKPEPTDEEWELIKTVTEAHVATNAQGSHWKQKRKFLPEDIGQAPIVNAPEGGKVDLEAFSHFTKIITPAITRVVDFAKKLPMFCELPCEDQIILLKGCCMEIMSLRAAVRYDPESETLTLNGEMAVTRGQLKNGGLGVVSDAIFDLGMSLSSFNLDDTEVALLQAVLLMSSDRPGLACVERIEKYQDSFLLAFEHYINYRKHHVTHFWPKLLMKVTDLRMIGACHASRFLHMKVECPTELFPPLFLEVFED
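Quantitative HTS by FP: 0.6 uM TRb LBD, 20 nM labeled SRC2 20-mer, 1 uM T3, 5% DMSO; 5 hr ambient incubation; % activity per concentration and potencies from concentration series.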
Tau fibril ThT: tau fibrillization inhibition (ThT binding). P10636. recombinant tau K18 P301L, heparin-induced fibrillization, ThT fluorescence. Potency, µM (series often up to 57.4 µM), without a hit: top-dose activity, negative = inhibition, hits mostly inhibitors. hit rate 2.1% among 270,000; also: nearly all actives have a fitted effect of over 55% in size
Target sequence (P10636 561-689 P618L limits assumed): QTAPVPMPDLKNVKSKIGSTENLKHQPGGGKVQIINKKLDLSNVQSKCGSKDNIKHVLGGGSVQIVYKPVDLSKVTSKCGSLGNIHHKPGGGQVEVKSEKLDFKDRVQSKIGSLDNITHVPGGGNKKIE
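Using a mix of unlabeled (15 uM) and Alexa 594-labeled (0.24 uM) tau K18 P301L, heparin-triggered fibrillization over 6 hr at 37 C was scored by ThT fluorescence.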
Tau fibril FP: tau fibrillization inhibition (FP) | K18 P301L tau heparin fibrillization, Alexa594 FP, 6 h | Potency, µM (top dose mostly 57.7 µM), without a hit: at the highest dose activity, negative = inhibition, actives largely listed as inhibitors | hit rate 0.39% among 280,000 | AID 1468; also: nearly all actives have a fitted effect of over 55% in size
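Recombinant K18 P301L […], labeled with Alexa 594 at 0.24 uM over 15 uM unlabeled; heparin inducer 20 uM final; 37 C, 6 hr; FP endpoint.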
The depositor's hits bear a star; ! = not active in a repeat; [ ] = dose if it differs, or a comment. Unless noted, calls follow the shape of the dose curve; as a rule, active = well fitted curve in the direction sought with a large enough effect; inconclusive = small, poorly fitted or top-dose-only effect, or another doubt; inactive = no such curve, though single readings can be large; an effect the other way counts as inactive or inconclusive. Unless noted, % is scaled to controls: 0 for no effect and ±100 for the full control effect; potency is read from the fitted curve at half-maximal effect.

Results for COc1ccc(CNc2cc(NCCCO)c([N+](=O)[O-])c3nonc23)cc1 ?
Tau fluor cs: -4%; TR SRC2 fluor cs: -1%; TRb SRC2 PPI: 10%; Tau fibril ThT: 3%; Tau fibril FP: 5%

Results for COc1ccc(-c2csc3nc(-c4ccc(F)cc4)oc(=O)c23)cc1OC ?
Tau fluor cs: -7%; TR SRC2 fluor cs: -11%; TRb SRC2 PPI: 2%; Tau fibril ThT: -11%; Tau fibril FP: -1%

How did Cc1noc(C)c1-c1ccc2ncnc(NC3CCCc4ccccc43)c2c1 (stereo unspecified) do in these assays?
TR SRC2 fluor cs: 0%; TRb SRC2 PPI: -5%

What do the screens show for `CCc1cc(C(=O)Cc2cnn(-c3ccccc3)c2)c(O)cc1O`?
Tau fluor cs: inconclusive; TR SRC2 fluor cs: 1%; TRb SRC2 PPI: -5%; Tau fibril ThT: inconclusive; Tau fibril FP: inconclusive

What do the screens show for `Cc1ccc(-n2c(=O)[nH]c3cc(C(=O)NCc4ccccc4)ccc3c2=O)cc1`?
Tau fluor cs: -7%; TR SRC2 fluor cs: -2%; TRb SRC2 PPI: -2%; Tau fibril ThT: 1%; Tau fibril FP: inconclusive

Results for CC[C@H](C)[C@H](NC(=O)[C@H](Cc1ccc(O)cc1)NC(=O)[C@@H]1CCCN1C(=O)[C@H](CCCCN)NC(=O)[C@@H](N)CCCCN)C(=O)N[C@@H](CC(C)C)C(=O)O ?
TR SRC2 fluor cs: -21%; TRb SRC2 PPI: 6%

Results for O=C(CCc1ccccc1)Nc1nc2c(F)cc(F)cc2s1 ?
Tau fluor cs: -11%; TR SRC2 fluor cs: -1%; TRb SRC2 PPI: -2%; Tau fibril FP: -8%

How did O=C(Nc1nc(-c2ccco2)c(-c2ccco2)s1)C1CC(=O)N(c2ccc3c(c2)OCCO3)C1 (stereo unspecified) do in these assays?
Tau fluor cs: inconclusive; TR SRC2 fluor cs: 25µM*[quencher]; TRb SRC2 PPI: 27%; Tau fibril ThT: 14µM*; Tau fibril FP: inconclusive

How did COC(=O)c1cccc(Nc2cc(C)nc(-c3ccccc3O)n2)c1 do in these assays?
Tau fluor cs: inconclusive; TR SRC2 fluor cs: -4%; TRb SRC2 PPI: -2%; Tau fibril ThT: inconclusive; Tau fibril FP: 11µM*

How did CCOC(=O)c1c(N)sc(N)c1C(=O)OCC do in these assays?
Tau fluor cs: inconclusive; TR SRC2 fluor cs: -3%; TRb SRC2 PPI: 1%; Tau fibril ThT: 14µM*; Tau fibril FP: inconclusive

What do the screens show for `CCOc1c(Cl)cc(C(=O)N(Cc2ccc(N(C)C)cc2)Cc2ccco2)cc1Cl`?
Tau fluor cs: -25%; TR SRC2 fluor cs: 1%; TRb SRC2 PPI: -12%; Tau fibril ThT: inconclusive; Tau fibril FP: 8%

Results for Cc1cc(NC(=O)c2ccccc2F)ccc1-c1nc2ccccc2s1 ?
Tau fluor cs: -7%; TR SRC2 fluor cs: -3%; TRb SRC2 PPI: 2%; Tau fibril ThT: inconclusive; Tau fibril FP: -9%

How did COc1cc(/C=C2\SC(c3ccc(C)cc3)=NC2=O)cc(OC)c1O do in these assays?
Tau fluor cs: inconclusive; TR SRC2 fluor cs: -12%; TRb SRC2 PPI: -6%; Tau fibril ThT: 5µM*; Tau fibril FP: inconclusive

Results for COc1ccc(S(=O)(=O)N(CC(=O)NC(C)c2ccccc2)c2ccc(C)cc2)cc1OC (stereo unspecified) ?
Tau fluor cs: -18%; TR SRC2 fluor cs: 5%; TRb SRC2 PPI: -7%; Tau fibril ThT: -17%; Tau fibril FP: -3%

How did Nc1ccccc1N=c1ssnc1Cl do in these assays?
Tau fluor cs: -30%; TR SRC2 fluor cs: 0%; TRb SRC2 PPI: -3%; Tau fibril ThT: 22µM*; Tau fibril FP: inconclusive

How did CCCCC1=CC2=C(c3ccco3)C(=O)C(C)(OC(=O)c3ccc(OC)cc3)C(=O)C2=CN1Cc1ccccc1 (stereo unspecified) do in these assays?
Tau fluor cs: 2%[11.6 µM]; TR SRC2 fluor cs: -1%[11.2 µM]; TRb SRC2 PPI: 1%[11.2 µM]; Tau fibril ThT: 13µM*!; Tau fibril FP: 5%[11.6 µM]

Results for COC(=O)c1sc2nc(C)c([N+](=O)[O-])c(C)c2c1N ?
Tau fluor cs: -25%; TR SRC2 fluor cs: -4%; TRb SRC2 PPI: -3%; Tau fibril ThT: 3.2µM*; Tau fibril FP: -3%

What do the screens show for `CCOc1ccc(Nc2nc3ccccc3n3nnnc23)cc1`?
Tau fluor cs: inconclusive; TR SRC2 fluor cs: -1%; TRb SRC2 PPI: -1%; Tau fibril ThT: -16%; Tau fibril FP: 10%

What do the screens show for `CN(C)c1ccc(NC(=O)c2cn(-c3ccccc3)nc2-c2cccs2)cc1`?
Tau fluor cs: 8.9µM*[quencher]; TR SRC2 fluor cs: -1%; TRb SRC2 PPI: 0%; Tau fibril ThT: inconclusive; Tau fibril FP: 14%

How did O=[N+]([O-])c1cc(Cl)cc(/C=N\Nc2ccccn2)c1O do in these assays?
Tau fluor cs: 18µM*[quencher]; TR SRC2 fluor cs: -1%; TRb SRC2 PPI: -7%; Tau fibril ThT: 8.9µM*; Tau fibril FP: -12%

Results for CC(=O)Oc1cc2cccc(OC(C)=O)c(=O)c2c(OC(C)=O)c1OC(C)=O ?
Tau fluor cs: 8.9µM*[quencher]; TR SRC2 fluor cs: -13%; TRb SRC2 PPI: 1%; Tau fibril ThT: 3.5µM*; Tau fibril FP: 16µM*

How did Cc1ccc(N=C2NC(=O)/C(=C\c3ccco3)S2)cc1 do in these assays?
Tau fluor cs: -27%; TR SRC2 fluor cs: -11%; TRb SRC2 PPI: 1%; Tau fibril ThT: inconclusive; Tau fibril FP: 6%

Results for CCn1c(C(=O)N2CCC(C(=O)NCCCOC)CC2)cc2sccc21 ?
Tau fluor cs: 4%; TR SRC2 fluor cs: -1%; TRb SRC2 PPI: 2%; Tau fibril ThT: 9%; Tau fibril FP: 7%

Results for COc1ccc(Nc2sc(C(=O)c3ccc(Cl)cc3)c(N)c2C(=O)Nc2ccccc2OC)cc1 ?
Tau fluor cs: inconclusive; TR SRC2 fluor cs: -5%; TRb SRC2 PPI: -7%; Tau fibril ThT: 22µM*; Tau fibril FP: -2%

How did CN1CCC/C1=C1/C(=O)N(c2ccccc2)N=C1NC(=O)Nc1cccc(Cl)c1 do in these assays?
Tau fluor cs: inconclusive; TR SRC2 fluor cs: -6%; TRb SRC2 PPI: -8%; Tau fibril ThT: 8.9µM*; Tau fibril FP: inconclusive

How did CCOc1ccc(NC(=O)OC(C)C)cc1OCC do in these assays?
TR SRC2 fluor cs: -2%[201 µM]; TRb SRC2 PPI: 3%[201 µM]

How did C[C@H](CCC(=O)O)C1CC[C@H]2C3CC[C@@H]4C[C@H](O)CC[C@]4(C)C3C[C@H](O)[C@]12C (stereo partly specified) do in these assays?
Tau fluor cs: 3%; TR SRC2 fluor cs: 3%; TRb SRC2 PPI: 3%; Tau fibril ThT: -5%; Tau fibril FP: -1%

What do the screens show for `Cc1ccc2nc(SCC(=O)Nc3ccc(F)cc3F)[nH]c2c1`?
Tau fluor cs: -28%; TR SRC2 fluor cs: -5%; TRb SRC2 PPI: -3%; Tau fibril ThT: -12%; Tau fibril FP: -15%
